Screening data from PubChem.
Compounds with a hit are over-represented: about 0.34% of the library has one in this group of screens.
Pin1 inhibitor = qHTS Assay to Find Inhibitors of Pin1 | 0.009% of 390,000 active | Pin1 FP peptide displacement, HiFluor488, 10 min | Peptidyl-prolyl cis-trans isomerase NIMA-interacting 1 (Homo sapiens), Q13526 | AID 504891, 2011 | Potency, µM (doses to about 115 µM), for the others: at the highest dose activity, negative = inhibition, hits mostly inhibitors; active = well fitted inhibition curve with a large enough effect in the polarisation, with a control signal flat, not every such curve was filed as active; inconclusive = small, poorly fitted or top-dose-only effect, or effect the other way, or a change in a side signal; inactive = no such curve, though single readings can be large or run the other way; the % refers to the polarisation; note: potency is the fitted concentration of half-maximal effect; % is set by controls: 0 for no effect and ±100 for the full control effect
Tb PGK inh = qHTS Assay to Find Inhibitors of Phosphoglycerate Kinase; Potency, µM (doses to about 57.5 µM), for inactives: at the top dose activity change, negative = inhibition, hits mostly inhibitors; 0.043% of 380,000 active; Phosphoglycerate kinase, glycosomal (Trypanosoma brucei brucei), P07378; PGK/GAPDH coupled, Kinase-Glo luminescence, 60 min; AID 602233, 2012; note: potency is the fitted concentration of half-maximal effect; % is set by controls: 0 for no effect and ±100 for the full control effect; nearly all actives have a fitted effect of over 60% in size
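Recombinant glycosomal PGK reaction used 1,3-bisphosphoglycerate generated in-well by GAPDH (100nM final) in 100mM TEA pH 7.6, 5mM MgCl2, 0.01% Tween-20. After 60 minutes at room temperature, ATP was read by Kinase-Glo Plus luminescence end-point.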
Tb PFK inh-1 = qHTS Assay to Find Inhibitors of T. brucei phosphofructokinase; ATP-dependent 6-phosphofructokinase (Trypanosoma brucei brucei), O15648; T. brucei PFK, ADP-Glo luminescence; Potency, µM (top dose mostly 57.5 µM), inactives show top-dose activity, negative = inhibition, usual class: inhibitors; 0.17% of 330,000 active;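 note: potency is the fitted concentration of half-maximal effect; 0% = uninhibited 1x PFK enzyme wells and -100% = no-enzyme wells; nearly all actives have a fitted effect of over 60% in size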
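PFK 1.25 nM, F6P 0.5 mM, ATP 0.1 mM, 0.1 M TEA pH 8.0, 5 mM MgCl2, 0.01% Tween20, 0.1% BSA; 45 min RT. ADP-Glo readout. qHTS titration up to 57 uM; curves fitted, compounds curve-classed.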
PI4K2A block = qHTS for small molecular inhibitors of PI4K2A | AID 1346378, 2018 | activity change, negative = inhibition, % at 76.9 µM | Phosphatidylinositol 4-kinase type 2-alpha (Homo sapiens), Q9BTU6 | purified PI4K2A, ADP-Glo luminescence, 1 h; hits give low values | 0.13% of 420,000 active; in the data active = activity change below about -50%; inconclusive = mostly about -30% to -49%;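 note: -100% = wells without enzyme as full effect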
Target sequence (Q9BTU6 whole entry, looked up): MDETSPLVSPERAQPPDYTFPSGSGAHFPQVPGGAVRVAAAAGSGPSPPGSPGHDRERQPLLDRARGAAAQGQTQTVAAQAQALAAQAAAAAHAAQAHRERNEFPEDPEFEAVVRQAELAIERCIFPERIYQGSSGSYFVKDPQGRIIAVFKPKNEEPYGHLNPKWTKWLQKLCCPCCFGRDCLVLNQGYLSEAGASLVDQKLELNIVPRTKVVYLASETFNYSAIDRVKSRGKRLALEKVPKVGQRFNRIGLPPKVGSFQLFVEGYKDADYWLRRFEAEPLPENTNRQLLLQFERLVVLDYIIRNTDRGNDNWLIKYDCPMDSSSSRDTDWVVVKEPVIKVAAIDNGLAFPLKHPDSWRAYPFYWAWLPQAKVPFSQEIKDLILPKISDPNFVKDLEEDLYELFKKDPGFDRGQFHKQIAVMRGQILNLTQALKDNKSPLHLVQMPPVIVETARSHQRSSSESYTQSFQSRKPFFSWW
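In this quantitative HTS, ADP production by PI4K2A was quantified luminescently after 1 h at ambient temperature; 100 microM adenosine served as plate-quality control.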
BCR signal inh = qHTS Assay to Find Inhibitors of Chronic Active B-Cell Receptor Signaling | 0.05% of 340,000 active | ABC-DLBCL IkBa-CBG/CBR reporter, luminescence ratio, 4 h | AID 493014, 2011 | Potency, µM (titrated, usually from 46.1 µM), for inactives: at the top dose activity change, negative = inhibition, actives largely listed as inhibitors; active = well fitted inhibition curve with a large enough effect in the signal ratio, with a control signal flat, not every such curve was filed as active; inconclusive = small, poorly fitted or top-dose-only effect, or effect the other way, or a change in a side signal; the % refers to the signal ratio;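 note: potency is the fitted concentration of half-maximal effect; plate controls were basal doxycycline-induced cells for no effect and cells given 10 µM MG132 for full effect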
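Concentration-response series (up to 46 uM) were applied to TMD8 dual-reporter cells for 4 h at 37C with doxycycline. Green/red ratio, after filter-overlap correction, defined %Activity; red signal alone was normalised to basal cells and zero luminescence.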
Tb PFK KinaseGlo = Tb PFK orthogonal confirmatory assay using ATP depletion (Kinase-Glo Plus) as an alternative measure of Tb PFK activity: Hit Validation. shares compounds with Tb PFK inh-1. Tb PFK enzyme, ATP depletion, Kinase-Glo Plus luminescence. Potency, µM (highest dose often 57.5 µM), for inactives: top-dose inhibition. 47% of 1,100 active. AID 504636, 2011; calls by dose curve; note: potency is the fitted concentration of half-maximal effect; nearly all actives have a fitted effect of over 60% in size
Tb PFK inh-2 = Inhibitors of T. brucei phosphofructokinase: Hit Validation; shares compounds with Tb PFK inh-1; purified T. brucei PFK, ADP-Glo luminescence, 45 min; Potency, µM (doses to about 57.5 µM), for inactives: at the top dose activity change, negative = inhibition, most hits filed as inhibitors; 41% of 1,100 active;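 note: potency is the fitted concentration of half-maximal effect; plate controls were full PFK enzyme control for no effect and no enzyme control for full effect; nearly all actives have a fitted effect of over 60% in size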
An asterisk follows results filed as active; i = inactive; ? = inconclusive; · = no result shown. Unless noted, calls come from the whole dose curve; as a rule, active = well fitted curve in the direction sought with a large enough effect; inconclusive = small, poorly fitted or top-dose-only effect, or another doubt; inactive = no such curve, though single readings can be large; an effect the other way counts as inactive or inconclusive.

SMILES	Pin1 inhibitor	Tb PGK inh	Tb PFK inh-1	PI4K2A block	BCR signal inh	Tb PFK KinaseGlo	Tb PFK inh-2
COc1cc2c(cc1OC)C1Cc3ccc(OC)c(OC)c3CN1CC2 (centres undefined)	5.6%	-1.9%	-4.2%	-9.8	-3.0%	·	·
COc1ccc(CC(=O)OCC(=O)NC2CC2)cc1	3.5%	-2.1%	23.9µM*	-0.8	2.3%	?	-7.3%
O=C(NCc1cccc(Cl)c1)c1ccc(N2CC3CC(C2)c2cccc(=O)n2C3)c(NC(=O)c2cccnc2)c1 (centres undefined)	-3.2%	-9.7%	?	-1.0	1.0%	?	?
Clc1ccc(CN(CCCNc2ncnc(NCCCc3cnc[nH]3)n2)c2ccc(Br)cn2)cc1Cl	4.5%	·	·	·	·	·	·
Brc1cccc(OCCn2ccnc2)c1	-8.7%	-1.2%	21.3µM*	4.8	-9.9%	12µM*	13.5µM*
O=C(Cc1ccc(F)cc1)Nc1ccc(S(=O)(=O)N2CCCC2)cc1	-19.2%	-11.6%	16.9µM*	-0.5	-10.0%	?	?
Cc1cc(SCc2ccc(Cl)c(Cl)c2)nc(=O)[nH]1	5.7%	-5.5%	?	-1.1	?	12µM*	23.9µM*
O=C1CCc2cc(S(=O)(=O)Nc3ccc(F)c(Cl)c3)ccc2N1	0.6%	·	·	·	·	·	·
O=C(Nc1ncc(Cc2cccc(Cl)c2)s1)C1CCCO1 (centres undefined)	-4.3%	6.0%	?	-6.0	?	16.9µM*	?
Cc1ccc(N/N=C/c2c(C)c(C#N)c(=O)n(C)c2O)cc1C	?	i	?	-12.5	6.5%	6.4%	-2.6%
Nn1c(Cc2ccccc2F)n[nH]c1=S	-2.6%	-1.6%	-1.0%	-2.0	-0.5%	·	·
S=c1[nH]nc(-c2cccnc2)n1/N=C/C=C/c1ccco1	?	5.2%	30.1µM*	-13.0	-1.2%	6.01µM*	?
CN(C)c1ccc([N+](=O)[O-])c([N+](=O)[O-])c1	-1.2%	-3.0%	·	4.7	·	·	·
COc1ccc(NC(=O)CN2C(=O)S/C(=C/c3cccn3-c3ccc(C(=O)O)cc3)C2=O)cc1	·	·	9.53µM*	·	-3.9%	19µM*	?
CCCCCCn1ccc(=N)cc1	0.9%	-4.5%	3.5%	7.9	2.3%	·	·
O=C(O)CC1S/C(=N/N=C/c2ccc(-c3ccccc3[N+](=O)[O-])o2)NC1=O (centres undefined)	?	-16.2%	?	-5.7	?	-30.6%	?
COc1ccc(CN2C(=O)NC(=O)/C(=C/c3ccc([N+](=O)[O-])s3)C2=O)cc1	?	?	-1.2%	-22.1	11.4%	·	·
C/C(=N\NC(=O)CNc1ccccc1Cl)C(C)(C)C	?	4.7%	-12.3%	4.3	-8.8%	·	·
O=C(C(=O)N1CCc2ccccc2C1)c1cn(CC(=O)N2CCOCC2)c2ccccc12	-1.3%	-3.3%	-2.9%	2.8	1.6%	·	·
Nc1nn2cc(-c3ccccc3)nc2c2ccccc12	1.5%	-10.7%	?	36.3	?	-0.4%	?
C[C@@H]1CCN(C(=O)[C@H](CCCN=C(N)N)NS(=O)(=O)c2cccc3c2NC[C@H](C)C3)[C@@H](C(=O)O)C1	·	·	·	-1.0	·	·	·
O=C(O)c1ccc2c(c1)C(=O)/C(=C/c1ccccc1)C2=O	·	-22.5%	?	-9.7	?	-16.4%	?
COc1ccc(C2Nc3ccccc3C(=O)N2Cc2cccc(Cl)c2)cc1COc1ccc(NC(C)=O)cc1 (centres undefined)	0.8%	·	·	·	·	·	·
